From article PMC11006913

Tests used:
Assay in all cases: PBM; 200 nM protein, PBS
Settings in all cases: dsDNA, one strand shown
HESX1 [1] = molecular target: HESX1 (Homo sapiens, UniProt Q9UBX0 95-180, R165K)
SHOX [2] = molecular target: SHOX (Homo sapiens, UniProt O15266 103-189)
ALX4 = ALX4 (Homo sapiens, UniProt Q9H161 200-286, Q225E)
HESX1 [3] = molecular target: HESX1 (Homo sapiens, UniProt Q9UBX0 95-180)
MSX2 = MSX2 (Homo sapiens, UniProt P35548 130-214, R199I)
ALX1 [4] = molecular target: ALX1 (Homo sapiens, UniProt Q15699 118-204, L144V)
Sequence of ALX1 (Homo sapiens, UniProt Q15699 118-204, L144V) (Q15699 118-204 L144V): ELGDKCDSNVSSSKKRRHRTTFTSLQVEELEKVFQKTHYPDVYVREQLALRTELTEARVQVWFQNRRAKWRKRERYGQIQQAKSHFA

ALX3 [5] = molecular target: ALX3 (Homo sapiens, UniProt O95076 139-225, N203Q)
Sequence of ALX3 (Homo sapiens, UniProt O95076 139-225, N203Q) (O95076 139-225 N203Q): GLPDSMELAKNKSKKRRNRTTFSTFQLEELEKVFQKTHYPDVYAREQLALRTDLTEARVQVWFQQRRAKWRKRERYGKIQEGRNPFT

SHOX [6] = molecular target: SHOX (Homo sapiens, UniProt O15266 103-189, R173C)
Sequence of SHOX (Homo sapiens, UniProt O15266 103-189, R173C) (O15266 103-189 R173C): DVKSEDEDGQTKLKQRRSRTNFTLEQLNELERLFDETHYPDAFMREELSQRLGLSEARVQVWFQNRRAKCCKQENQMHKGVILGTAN

ALX1 [7] = molecular target: ALX1 (Homo sapiens, UniProt Q15699 118-204, L144R)
Sequence of ALX1 (Homo sapiens, UniProt Q15699 118-204, L144R) (Q15699 118-204 L144R): as the sequence (Q15699 118-204 L144V) above, with V27R counted along it

ALX3 [8] = molecular target: ALX3 (Homo sapiens, UniProt O95076 139-225)
Sequence of ALX3 (Homo sapiens, UniProt O95076 139-225) (O95076 139-225): as the sequence (O95076 139-225 N203Q) above, with Q65N counted along it

PROP1 [9] = molecular target: PROP1 (Homo sapiens, UniProt O75360 56-141)
Sequence of PROP1 (Homo sapiens, UniProt O75360 56-141) (O75360 56-141): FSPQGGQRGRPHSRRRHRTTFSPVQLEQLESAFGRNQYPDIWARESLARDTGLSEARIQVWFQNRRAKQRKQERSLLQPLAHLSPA

HESX1 [10] = molecular target: HESX1 (Homo sapiens, UniProt Q9UBX0 95-180, R109Q)
Sequence of HESX1 (Homo sapiens, UniProt Q9UBX0 95-180, R109Q) (Q9UBX0 95-180 R109Q): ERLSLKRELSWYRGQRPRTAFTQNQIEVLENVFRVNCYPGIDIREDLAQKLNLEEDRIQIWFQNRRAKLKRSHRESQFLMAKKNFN

PROP1 [11] = molecular target: PROP1 (Homo sapiens, UniProt O75360 56-141, R99H)
Sequence of PROP1 (Homo sapiens, UniProt O75360 56-141, R99H) (O75360 56-141 R99H): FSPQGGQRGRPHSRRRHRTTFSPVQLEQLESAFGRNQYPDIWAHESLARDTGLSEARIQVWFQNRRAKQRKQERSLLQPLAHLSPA

ALX3 [12] = molecular target: ALX3 (Homo sapiens, UniProt O95076 139-225, L168Q)
Sequence of ALX3 (Homo sapiens, UniProt O95076 139-225, L168Q) (O95076 139-225 L168Q): as the sequence (O95076 139-225 N203Q) above, with L30Q, Q65N counted along it

HESX1 [13] = molecular target: HESX1 (Homo sapiens, UniProt Q9UBX0 95-180, P111T)
Sequence of HESX1 (Homo sapiens, UniProt Q9UBX0 95-180, P111T) (Q9UBX0 95-180 P111T): as the sequence (Q9UBX0 95-180 R109Q) above, with Q15R, P17T counted along it

ALX3 [14] = molecular target: ALX3 (Homo sapiens, UniProt O95076 139-225, L168V)
Sequence of ALX3 (Homo sapiens, UniProt O95076 139-225, L168V) (O95076 139-225 L168V): as the sequence (O95076 139-225 N203Q) above, with L30V, Q65N counted along it

PROP1 [15] = molecular target: PROP1 (Homo sapiens, UniProt O75360 56-141, F88S)
Sequence of PROP1 (Homo sapiens, UniProt O75360 56-141, F88S) (O75360 56-141 F88S): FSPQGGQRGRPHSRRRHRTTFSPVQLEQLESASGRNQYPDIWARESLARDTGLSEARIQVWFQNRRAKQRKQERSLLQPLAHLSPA

HESX1 [16] = molecular target: HESX1 (Homo sapiens, UniProt Q9UBX0 95-180, F115L)
Sequence of HESX1 (Homo sapiens, UniProt Q9UBX0 95-180, F115L) (Q9UBX0 95-180 F115L): as the sequence (Q9UBX0 95-180 R109Q) above, with Q15R, F21L counted along it

ALX1 [17] = molecular target: ALX1 (Homo sapiens, UniProt Q15699 118-204)
Sequence of ALX1 (Homo sapiens, UniProt Q15699 118-204) (Q15699 118-204): as the sequence (Q15699 118-204 L144V) above, with V27L counted along it

ALX3 [18] = molecular target: ALX3 (Homo sapiens, UniProt O95076 139-225, N203S)
Sequence of ALX3 (Homo sapiens, UniProt O95076 139-225, N203S) (O95076 139-225 N203S): as the sequence (O95076 139-225 N203Q) above, with Q65S counted along it

Sequence of SHOX (Homo sapiens, UniProt O15266 103-189) (O15266 103-189): as the sequence (O15266 103-189 R173C) above, with C71R counted along it
Sequence of ALX4 (Q9H161 200-286 Q225E): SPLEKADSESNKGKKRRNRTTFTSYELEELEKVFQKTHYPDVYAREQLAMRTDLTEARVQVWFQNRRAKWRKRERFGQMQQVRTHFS
Sequence of HESX1 (Homo sapiens, UniProt Q9UBX0 95-180) (Q9UBX0 95-180): as the sequence (Q9UBX0 95-180 R109Q) above, with Q15R counted along it
Sequence of MSX2 (P35548 130-214 R199I): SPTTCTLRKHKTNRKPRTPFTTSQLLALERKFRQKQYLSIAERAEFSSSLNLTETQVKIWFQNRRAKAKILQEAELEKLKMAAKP
Sequence of HESX1 (Homo sapiens, UniProt Q9UBX0 95-180, R165K) (Q9UBX0 95-180 R165K): as the sequence (Q9UBX0 95-180 R109Q) above, with Q15R, R71K counted along it

| Sequence | binding signal (HESX1 [1]) | binding signal (SHOX [2]) | binding signal (ALX4) | binding signal (HESX1 [3]) | binding signal (MSX2) | binding signal (ALX1 [4]) | binding signal (ALX3 [5]) | binding signal (SHOX [6]) | binding signal (ALX1 [7]) | binding signal (ALX3 [8]) | binding signal (PROP1 [9]) | binding signal (HESX1 [10]) | binding signal (PROP1 [11]) | binding signal (ALX3 [12]) | binding signal (HESX1 [13]) | binding signal (ALX3 [14]) | binding signal (PROP1 [15]) | binding signal (HESX1 [16]) | binding signal (ALX1 [17]) | binding signal (ALX3 [18]) |
| --- | --- | --- | --- | --- | --- | --- | --- | --- | --- | --- | --- | --- | --- | --- | --- | --- | --- | --- | --- | --- |
| AATAATTA | 13 upbm affinity estimate (log intensity, higher = more binding, comparable within an allelic series) | 12.1 upbm affinity estimate (log intensity, higher = more binding, comparable within an allelic series) | 13.7 upbm affinity estimate (log intensity, higher = more binding, comparable within an allelic series) | 13 upbm affinity estimate (log intensity, higher = more binding, comparable within an allelic series) | 13.1 upbm affinity estimate (log intensity, higher = more binding, comparable within an allelic series) | 11.9 upbm affinity estimate (log intensity, higher = more binding, comparable within an allelic series) | 8.63 upbm affinity estimate (log intensity, higher = more binding, comparable within an allelic series) | 9.86 upbm affinity estimate (log intensity, higher = more binding, comparable within an allelic series) | 11.7 upbm affinity estimate (log intensity, higher = more binding, comparable within an allelic series) | 12.8 upbm affinity estimate (log intensity, higher = more binding, comparable within an allelic series) | 11.8 upbm affinity estimate (log intensity, higher = more binding, comparable within an allelic series) | 9.38 upbm affinity estimate (log intensity, higher = more binding, comparable within an allelic series) | 11.6 upbm affinity estimate (log intensity, higher = more binding, comparable within an allelic series) | 10.9 upbm affinity estimate (log intensity, higher = more binding, comparable within an allelic series) | 11.5 upbm affinity estimate (log intensity, higher = more binding, comparable within an allelic series) | 10.6 upbm affinity estimate (log intensity, higher = more binding, comparable within an allelic series) | 7.89 upbm affinity estimate (log intensity, higher = more binding, comparable within an allelic series) | 8.2 upbm affinity estimate (log intensity, higher = more binding, comparable within an allelic series) | 12.5 upbm affinity estimate (log intensity, higher = more binding, comparable within an allelic series) | 8.7 upbm affinity estimate (log intensity, higher = more binding, comparable within an allelic series) |
| ATTAATTA | 14 upbm affinity estimate (log intensity, higher = more binding, comparable within an allelic series) | 13.3 upbm affinity estimate (log intensity, higher = more binding, comparable within an allelic series) | 14.6 upbm affinity estimate (log intensity, higher = more binding, comparable within an allelic series) | 13.8 upbm affinity estimate (log intensity, higher = more binding, comparable within an allelic series) | 13.4 upbm affinity estimate (log intensity, higher = more binding, comparable within an allelic series) | 12.5 upbm affinity estimate (log intensity, higher = more binding, comparable within an allelic series) | 8.67 upbm affinity estimate (log intensity, higher = more binding, comparable within an allelic series) | 10.8 upbm affinity estimate (log intensity, higher = more binding, comparable within an allelic series) | 12.1 upbm affinity estimate (log intensity, higher = more binding, comparable within an allelic series) | 13.2 upbm affinity estimate (log intensity, higher = more binding, comparable within an allelic series) | 12.3 upbm affinity estimate (log intensity, higher = more binding, comparable within an allelic series) | 11 upbm affinity estimate (log intensity, higher = more binding, comparable within an allelic series) | 12.5 upbm affinity estimate (log intensity, higher = more binding, comparable within an allelic series) | 11.6 upbm affinity estimate (log intensity, higher = more binding, comparable within an allelic series) | 12.5 upbm affinity estimate (log intensity, higher = more binding, comparable within an allelic series) | 11.5 upbm affinity estimate (log intensity, higher = more binding, comparable within an allelic series) | 8.37 upbm affinity estimate (log intensity, higher = more binding, comparable within an allelic series) | 8.72 upbm affinity estimate (log intensity, higher = more binding, comparable within an allelic series) | 13.2 upbm affinity estimate (log intensity, higher = more binding, comparable within an allelic series) | 8.88 upbm affinity estimate (log intensity, higher = more binding, comparable within an allelic series) |
| ATTAATTG | 13 upbm affinity estimate (log intensity, higher = more binding, comparable within an allelic series) | 12.3 upbm affinity estimate (log intensity, higher = more binding, comparable within an allelic series) | 13.8 upbm affinity estimate (log intensity, higher = more binding, comparable within an allelic series) | 12.9 upbm affinity estimate (log intensity, higher = more binding, comparable within an allelic series) | 13.1 upbm affinity estimate (log intensity, higher = more binding, comparable within an allelic series) | 12.1 upbm affinity estimate (log intensity, higher = more binding, comparable within an allelic series) | 8.48 upbm affinity estimate (log intensity, higher = more binding, comparable within an allelic series) | 9.84 upbm affinity estimate (log intensity, higher = more binding, comparable within an allelic series) | 11.7 upbm affinity estimate (log intensity, higher = more binding, comparable within an allelic series) | 12.7 upbm affinity estimate (log intensity, higher = more binding, comparable within an allelic series) | 11.7 upbm affinity estimate (log intensity, higher = more binding, comparable within an allelic series) | 9.92 upbm affinity estimate (log intensity, higher = more binding, comparable within an allelic series) | 12 upbm affinity estimate (log intensity, higher = more binding, comparable within an allelic series) | 11 upbm affinity estimate (log intensity, higher = more binding, comparable within an allelic series) | 11.6 upbm affinity estimate (log intensity, higher = more binding, comparable within an allelic series) | 10.5 upbm affinity estimate (log intensity, higher = more binding, comparable within an allelic series) | 8 upbm affinity estimate (log intensity, higher = more binding, comparable within an allelic series) | 8.15 upbm affinity estimate (log intensity, higher = more binding, comparable within an allelic series) | 12.6 upbm affinity estimate (log intensity, higher = more binding, comparable within an allelic series) | 8.67 upbm affinity estimate (log intensity, higher = more binding, comparable within an allelic series) |
| ATTAATGA | 11.4 upbm affinity estimate (log intensity, higher = more binding, comparable within an allelic series) | 11.5 upbm affinity estimate (log intensity, higher = more binding, comparable within an allelic series) | 12.8 upbm affinity estimate (log intensity, higher = more binding, comparable within an allelic series) |  |  | 11.6 upbm affinity estimate (log intensity, higher = more binding, comparable within an allelic series) | 8.5 upbm affinity estimate (log intensity, higher = more binding, comparable within an allelic series) | 9.51 upbm affinity estimate (log intensity, higher = more binding, comparable within an allelic series) | 11.4 upbm affinity estimate (log intensity, higher = more binding, comparable within an allelic series) | 12.3 upbm affinity estimate (log intensity, higher = more binding, comparable within an allelic series) | 11.2 upbm affinity estimate (log intensity, higher = more binding, comparable within an allelic series) | 8.79 upbm affinity estimate (log intensity, higher = more binding, comparable within an allelic series) | 10.9 upbm affinity estimate (log intensity, higher = more binding, comparable within an allelic series) | 10.3 upbm affinity estimate (log intensity, higher = more binding, comparable within an allelic series) |  | 9.84 upbm affinity estimate (log intensity, higher = more binding, comparable within an allelic series) | 7.87 upbm affinity estimate (log intensity, higher = more binding, comparable within an allelic series) | 7.87 upbm affinity estimate (log intensity, higher = more binding, comparable within an allelic series) | 12.2 upbm affinity estimate (log intensity, higher = more binding, comparable within an allelic series) | 8.58 upbm affinity estimate (log intensity, higher = more binding, comparable within an allelic series) |
| ATAATTAT | 12.8 upbm affinity estimate (log intensity, higher = more binding, comparable within an allelic series) | 12.1 upbm affinity estimate (log intensity, higher = more binding, comparable within an allelic series) | 13.7 upbm affinity estimate (log intensity, higher = more binding, comparable within an allelic series) | 12.8 upbm affinity estimate (log intensity, higher = more binding, comparable within an allelic series) | 12.9 upbm affinity estimate (log intensity, higher = more binding, comparable within an allelic series) | 11.9 upbm affinity estimate (log intensity, higher = more binding, comparable within an allelic series) | 8.72 upbm affinity estimate (log intensity, higher = more binding, comparable within an allelic series) | 9.85 upbm affinity estimate (log intensity, higher = more binding, comparable within an allelic series) | 11.6 upbm affinity estimate (log intensity, higher = more binding, comparable within an allelic series) | 12.7 upbm affinity estimate (log intensity, higher = more binding, comparable within an allelic series) | 11.8 upbm affinity estimate (log intensity, higher = more binding, comparable within an allelic series) | 9.01 upbm affinity estimate (log intensity, higher = more binding, comparable within an allelic series) | 11.5 upbm affinity estimate (log intensity, higher = more binding, comparable within an allelic series) | 10.8 upbm affinity estimate (log intensity, higher = more binding, comparable within an allelic series) | 11.2 upbm affinity estimate (log intensity, higher = more binding, comparable within an allelic series) | 10.4 upbm affinity estimate (log intensity, higher = more binding, comparable within an allelic series) | 8.04 upbm affinity estimate (log intensity, higher = more binding, comparable within an allelic series) | 7.94 upbm affinity estimate (log intensity, higher = more binding, comparable within an allelic series) | 12.5 upbm affinity estimate (log intensity, higher = more binding, comparable within an allelic series) | 8.79 upbm affinity estimate (log intensity, higher = more binding, comparable within an allelic series) |
